{
  "source": "PubChem BioAssay (Tox21)",
  "note": "Values without a mark were called inactive. Entries that show only a call come without a potency. Activity calls are given as the source filed them. The call rests on the fitted dose curve; in most records, active means well fitted curve in the direction sought with a large enough effect in the repeat runs; inconclusive means weak or mixed curves; inactive means flat fitted curve, though single readings scatter. Tags describe the fitted curve by direction and shape or compound fluorescence and quenching.",
  "data": [
    {"assay": "qHTS assay to test for compound auto fluorescence at 535 nm (green) in HepG2 cells (AID 720675)", "conditions": "green autofluorescence 485/535 nm, 1 h; series mostly up to 91.3 µM", "values": [
      {"smiles": "O=C1CCc2cc(OCCCCc3nnnn3C3CCCCC3)ccc2N1", "Potency": "inactive"},
      {"smiles": "CCCNCCC", "Potency": "inactive"},
      {"smiles": "CC(C(=O)O)c1ccc2c(c1)[nH]c1ccc(Cl)cc12", "note": "(stereo unspecified)", "Potency": "inactive"},
      {"smiles": "O=C1CCc2ccc(OCCCCN3CCN(c4cccc(Cl)c4Cl)CC3)cc2N1", "Potency": "inactive"},
      {"smiles": "COC(=O)C1=C(C)NC(C)=C(C(=O)OCCN2CCN(C(c3ccccc3)c3ccccc3)CC2)C1c1cccc([N+](=O)[O-])c1", "note": "(stereo unspecified)", "Potency": "inactive"},
      {"smiles": "C#C[C@]1(OC(C)=O)CC[C@H]2[C@@H]3CCC4=C[C@@H](OC(C)=O)CC[C@@H]4[C@H]3CC[C@@]21C", "Potency": "inactive"},
      {"smiles": "Nc1nc(-c2ccccc2)cs1", "Potency": "inactive"},
      {"smiles": "CC1(C)[C@@H](O)CC[C@]2(C)[C@H]3C(=O)C=C4[C@@H]5C[C@@](C)(C(=O)O)CC[C@]5(C)CC[C@@]4(C)[C@]3(C)CC[C@@H]12", "Potency": "inactive"},
      {"smiles": "CCc1cccc(CC)c1NC(=O)CN(CC(=O)O)CC(=O)O", "fluorescence, % of fluorescein control": "-0.0501% [at 18.6 µM]"},
      {"smiles": "Cc1c(C)c2c(c(C)c1OC(=O)c1cccnc1)CC[C@@](C)(CCC[C@H](C)CCC[C@H](C)CCCC(C)C)O2", "Potency": "inactive"},
      {"smiles": "CN1CCC[C@@H]1CCO[C@](C)(c1ccccc1)c1ccc(Cl)cc1", "Potency": "inactive"},
      {"smiles": "O=c1oc2cc(O)ccc2c2oc3cc(O)ccc3c12", "Potency": "inactive"},
      {"smiles": "Clc1ccnc(Cl)n1", "Potency": "inactive"},
      {"smiles": "O=C1c2ccccc2C(=O)N1SC1CCCCC1", "Potency": "inactive"},
      {"smiles": "CCOC(=O)c1ccc(C2CCC(NC[C@H](O)COc3ccc(O)c(NS(C)(=O)=O)c3)CC2)cc1", "note": "(stereo partly specified)", "Potency": "inactive"},
      {"smiles": "CN(C)c1ccc(C(=C2C=CC(=[N+](C)C)C=C2)c2ccc(N(C)C)cc2)cc1", "Potency": "inactive"},
      {"smiles": "CCCCCCCCCCCCCC[N+](C)(C)Cc1ccccc1", "Potency": "inactive"},
      {"smiles": "Oc1cc(Cl)cc(Cl)c1Cl", "Potency": "inactive"},
      {"smiles": "C#C[C@]1(O)CC[C@H]2[C@@H]3[C@H](C)CC4=C(CCC(=O)C4)[C@H]3CC[C@@]21C", "Potency": "inactive"},
      {"smiles": "Nc1cc(Cl)c(O)c(Cl)c1", "Potency": "inactive"},
      {"smiles": "Cc1ccc(O)c(O)c1", "Potency": "inactive"},
      {"smiles": "Cc1ccc(C)cc1", "Potency": "inactive"},
      {"smiles": "CN1CCN2c3ccccc3Cc3ccccc3C2C1", "note": "(stereo unspecified)", "Potency": "inactive"},
      {"smiles": "O=C(c1ccc(O)c(O)c1)c1ccc(O)cc1O", "Potency": "inactive"},
      {"smiles": "CC(C)(C)c1ccc(C(O)CCCN2CCC(C(O)(c3ccccc3)c3ccccc3)CC2)cc1", "note": "(stereo unspecified)", "Potency": "inactive"},
      {"smiles": "Cc1cc(=O)oc2cc(O)cc(O)c12", "Potency": "inactive"},
      {"smiles": "Cc1cc(C(C#N)c2ccc(Cl)cc2)c(Cl)cc1NC(=O)c1cc(I)cc(I)c1O", "note": "(stereo unspecified)", "Potency": "inactive"},
      {"smiles": "CC[C@H](C)COC(=O)/C=C/c1ccc(N=Cc2ccc(OC)cc2)cc1", "Potency": "inactive"},
      {"smiles": "COC1=C(OC)C(=O)C(CCCCCCCCCCO)=C(C)C1=O", "Potency": "inactive"},
      {"smiles": "Cc1ccc(O)c(N)c1", "Potency": "inactive"},
      {"smiles": "COC(C)=O", "Potency": "inactive"},
      {"smiles": "CN1CCN(Cc2cc(-c3ccc4[nH]c(=O)oc4c3)co2)[C@@H](c2ccc(F)cc2)C1", "Potency": "inactive"},
      {"smiles": "C/C=C/C=C/COC(=O)C(C)C", "Potency": "inactive"}
    ]},
    {"assay": "qHTS assay to test for compound auto fluorescence at 460 nm (blue) in HEK293 cells (AID 720678); further: potency means the concentration at half of the fitted maximal effect", "conditions": "blue autofluorescence 405/460 nm; series mostly up to 91.3 µM", "summary_of_the_method": "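Triamterene serves as the blue fluorophore standard. Compound signal at 405/460 nm is read in HEK293 wells (2,000 cells, 10% dialyzed FBS) after overnight treatment at 37C.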", "values": [
      {"smiles": "O=C1CCc2cc(OCCCCc3nnnn3C3CCCCC3)ccc2N1", "Potency": "inactive"},
      {"smiles": "CCCNCCC", "Potency": "inactive"},
      {"smiles": "O=C1CCc2ccc(OCCCCN3CCN(c4cccc(Cl)c4Cl)CC3)cc2N1", "Potency": "inactive"},
      {"smiles": "C#C[C@]1(OC(C)=O)CC[C@H]2[C@@H]3CCC4=C[C@@H](OC(C)=O)CC[C@@H]4[C@H]3CC[C@@]21C", "Potency": "inactive"},
      {"smiles": "CC1(C)[C@@H](O)CC[C@]2(C)[C@H]3C(=O)C=C4[C@@H]5C[C@@](C)(C(=O)O)CC[C@]5(C)CC[C@@]4(C)[C@]3(C)CC[C@@H]12", "Potency": "inactive"},
      {"smiles": "COc1cccc2c1C(=O)c1c(O)c3c(c(O)c1C2=O)C[C@@](O)(C(C)=O)C[C@@H]3O[C@H]1C[C@H](N)[C@H](O)[C@H](C)O1", "Potency": "inactive"},
      {"smiles": "CCc1cccc(CC)c1NC(=O)CN(CC(=O)O)CC(=O)O", "fluorescence, % of triamterene": "-0.194% [at 18.6 µM]"},
      {"smiles": "Cc1c(C)c2c(c(C)c1OC(=O)c1cccnc1)CC[C@@](C)(CCC[C@H](C)CCC[C@H](C)CCCC(C)C)O2", "Potency": "inactive"},
      {"smiles": "Clc1ccnc(Cl)n1", "Potency": "inactive"},
      {"smiles": "O=C1c2ccccc2C(=O)N1SC1CCCCC1", "Potency": "inactive"},
      {"smiles": "CCOC(=O)c1ccc(C2CCC(NC[C@H](O)COc3ccc(O)c(NS(C)(=O)=O)c3)CC2)cc1", "note": "(stereo partly specified)", "Potency": "inactive"},
      {"smiles": "CN(C)c1ccc(C(=C2C=CC(=[N+](C)C)C=C2)c2ccc(N(C)C)cc2)cc1", "Potency": "inactive"},
      {"smiles": "CCCCCCCCCCCCCC[N+](C)(C)Cc1ccccc1", "Potency": "inactive"},
      {"smiles": "Oc1cc(Cl)cc(Cl)c1Cl", "Potency": "inactive"},
      {"smiles": "C#C[C@]1(O)CC[C@H]2[C@@H]3[C@H](C)CC4=C(CCC(=O)C4)[C@H]3CC[C@@]21C", "Potency": "inactive"},
      {"smiles": "Cc1ccc(O)c(O)c1", "Potency": "inactive"},
      {"smiles": "Cc1ccc(C)cc1", "Potency": "inactive"},
      {"smiles": "CN1CCN2c3ccccc3Cc3ccccc3C2C1", "note": "(stereo unspecified)", "Potency": "inactive"},
      {"smiles": "O=C(c1ccc(O)c(O)c1)c1ccc(O)cc1O", "Potency": "31.6 µM [fluorescent] (active)"},
      {"smiles": "O=C1NC(=O)[C@@H]2CC=CC[C@H]12", "Potency": "inactive"},
      {"smiles": "Cc1cc(=O)oc2cc(O)cc(O)c12", "Potency": "39.8 µM [fluorescent] (active)"},
      {"smiles": "Cc1cc(C(C#N)c2ccc(Cl)cc2)c(Cl)cc1NC(=O)c1cc(I)cc(I)c1O", "note": "(stereo unspecified)", "Potency": "inactive"},
      {"smiles": "CC[C@H](C)COC(=O)/C=C/c1ccc(N=Cc2ccc(OC)cc2)cc1", "Potency": "inactive"},
      {"smiles": "COC1=C(OC)C(=O)C(CCCCCCCCCCO)=C(C)C1=O", "Potency": "inactive"},
      {"smiles": "Cc1ccc(O)c(N)c1", "Potency": "inactive"},
      {"smiles": "COC(C)=O", "Potency": "inactive"},
      {"smiles": "CN1CCN(Cc2cc(-c3ccc4[nH]c(=O)oc4c3)co2)[C@@H](c2ccc(F)cc2)C1", "Potency": "inactive"},
      {"smiles": "C/C=C/C=C/COC(=O)C(C)C", "Potency": "inactive"}
    ]}
  ]
}
